# Hit rate of the full screen: of about 13,000 compounds, about 3,200 (25%) showed an effect of 50% or more. Some of the results follow.
# System: P. falciparum stage V gametocytes
# Set-up: BacTiter-Glo ATP luminescence viability of purified stage V gametocytes in 384-well plates, per cent inhibition versus DMSO
# Conditions: 48 h, 5 µM; inhibitor
row,Compound,% Inhibition [%]
1,CN1CCN(c2ccnc3ccc(NC(=O)Nc4ccc5c(c4)CCC5=O)cc23)CC1 [TCMDC-139266],0.4556
2,CCOc1cc(C(=O)Nc2ccc3nc(N4CCCCC4)cc(C)c3c2)cc(OCC)c1OCC [TCMDC-125449],-1.386
3,COCCN1CCC(N(Cc2ccc(-c3ccc(OC(F)(F)F)cc3)cc2)C(=O)Cn2c(CCc3cccc(F)c3F)cc(=O)c3ccccc32)CC1 [TCMDC-136001],86.7
4,COc1ccc(NC(=O)[C@H](Cc2ccccc2)Nc2cc(C)nc(NCCN3CCCC3)n2)cc1 [TCMDC-134924],85.56
5,COc1ccc(CNC2CCN(C)CC2)cc1-c1ccc(S(=O)(=O)NCc2ccccc2)c(C)c1 [TCMDC-132480],85.24
6,COc1ccc2nccc([C@@H](O)CN3CCC(NCc4ccc5c(c4)oc(=S)n5C)CC3)c2c1 [TCMDC-141186],1.23
7,Cc1cccc2nc(-c3ccc(-c4ccc(CN5CCN(c6ccncc6)CC5)cc4)s3)[nH]c12.O=C(O)C(F)(F)F [TCMDC-132912],36.62
8,CCCC(C)Nc1nc(C)cc(N[C@@H](CC(C)C)C(=O)Nc2ccc(OC)cc2)n1 (stereo partly shown) [TCMDC-134896],-21.51
9,O=C(Nc1ccc(I)cc1)N1CCc2sccc2C1CN1CCCCC1 (stereo not shown) [TCMDC-136648],-39.22
10,COc1cc(F)c2ncc(Cl)c(C(O)CN3CCC(NC(=O)c4ccc5c(c4)NC(=O)CS5)CC3)c2c1 (stereo not drawn) [TCMDC-135908],-70.28
11,COc1ccc(Cl)cc1N1CCN(CCCNC(=O)c2ccc(-c3nc4cc(Cl)c(C)cc4[nH]3)c(F)c2)CC1 [TCMDC-140030],-22.25
12,CC(C)CNC(=O)c1cncc(-c2ccc(CNCCCc3ccccc3)cc2)c1 [TCMDC-134247],-10.62
13,Oc1cccc2c1CC(NCc1ccccc1)CC2 (stereo not drawn) [TCMDC-137987],8.096
14,O=C(Nc1ccc(Cl)cc1)c1cc(Cl)ccc1NC(=O)C1CCc2ccccc2O1 (stereo not shown) [TCMDC-136640],-15.02
15,Cc1cc(NCCC(=O)NCCOc2ccccc2)nc(NCc2ccccc2C)n1 [TCMDC-134900],9.691
16,Cc1nc(-c2ccncc2)sc1C(=O)Nc1ccc(Cl)cc1C(=O)Nc1ccc(Cl)cc1 [TCMDC-136515],3.625
17,CN1CCN(c2ccnc3ccc(NC(=O)Nc4ccccc4Br)cc23)CC1 [TCMDC-139342],15.44
18,CC(Oc1ccc(NC(=O)c2cccs2)cc1)C(=O)c1ccc(Cl)cc1 (stereo not shown) [TCMDC-125438],17.92
19,CCCCN1CCN(CC(O)CNC(=O)Nc2ccc(Cl)cc2)CC1 (stereo not shown) [TCMDC-134646],4.082
20,CC(=O)C1(c2ccccc2)CCN(CCC2(c3ccc(Cl)c(Cl)c3)CN(C(=O)C3CCCCC3)CCO2)CC1 (stereo not shown) [TCMDC-135326],-73.48
21,CC(CCc1ccccc1)NCC(O)c1ccc2c3c(cccc13)C(=O)N2C (stereo not shown) [TCMDC-131252],17.04
22,COc1ccc(S(=O)(=O)Nc2cc(C)cc(Br)c2OC)cc1N1CCN(C(=O)C(Cl)(Cl)Cl)CC1 [TCMDC-139808],8.102

row,Compound,% Inhibition [%]
1,O=C(NCc1ccccc1F)c1ccc(N2CCC(NCc3cccc(-n4cccn4)c3)CC2)cc1 [TCMDC-124670],2.936
2,O=C(NCc1ccc(C(=O)NC2CCCCC2)cc1)c1ccc(O)c(-c2ccc(Cl)c(Cl)c2)c1 [TCMDC-140825],-4.793
3,CC(O)C1CCCCN1C(=O)c1ccc(-c2cccc(-c3nc4cc(F)ccc4[nH]3)c2)cc1 (stereo not shown) [TCMDC-132333],18.43
4,O=[N+]([O-])c1ccc2nccnc2c1 [TCMDC-123943],28.42
5,O=C(CNc1ccncc1)c1c[nH]c2ccccc12 [TCMDC-124024],4.031
6,FC(F)(F)c1ccc2[nH]c(-c3ccc(-c4cccc(CN5CCC(CCN6CCCCC6)CC5)c4)cc3)nc2c1 [TCMDC-133941],100.4
7,O=C(c1ccc(-c2cnc3[nH]cc(-c4ccc(C(=O)N5CCOCC5)cc4)c3c2)cc1)N1CCOCC1 [TCMDC-132781],-2.017
8,CCOc1ccc(NC(C)=O)c(O)c1 [TCMDC-125851],13.93
9,Cc1ccc(Cn2nc(Cl)c(N3CCCNCC3)cc2=O)cc1NC(=O)Nc1ccc(-c2ccccc2)cc1 [TCMDC-141697],91.1
10,CCCCNCCOc1ccc(-c2nc(-c3ccccc3)c(-c3ccccc3)[nH]2)cc1 [TCMDC-138053],74.26
11,COc1cc2c(=O)c(Cc3ccc(Cl)cc3)c(C)[nH]c2cc1F [TCMDC-137280],22.18
12,CN(CCc1ccccn1)Cc1ccc(-c2ccc(-c3nc4ccccc4[nH]3)s2)cc1 [TCMDC-136766],58.81
13,CN(C)Cc1c(O)ccc2[nH]c(-c3ccc(F)cc3F)nc12 [TCMDC-136534],71.11
14,C=CCOC(=O)N1CCC(CNCc2cccc(-c3cccc(-c4nc5cccc(C)c5[nH]4)c3)c2)C1.O=C(O)C(F)(F)F (stereo not shown) [TCMDC-133038],-20.08
15,CCOc1cc(CC)ccc1C1CCN(CCN2CCC(CNC(=O)c3ccc(-c4ccc(C#N)cc4)cc3)CC2)CC1 [TCMDC-138847],107.7
16,COc1cccc(Nc2nnc(SCC(=O)NNC(=O)c3ccccn3)s2)c1 [TCMDC-124565],57.52
17,O=C(NCC1CCN(CC2CCCCC2)C1)c1cc(-c2cccc(C(F)(F)F)c2)cs1.O=C(O)C(F)(F)F (stereo not shown) [TCMDC-134422],101.5
18,CN(C)Cc1cccc(-c2ccc(NC(=O)c3ccc4c(=O)n(Cc5ccoc5)cnc4c3)cc2)c1 [TCMDC-132369],14.65
19,CC(=O)Nc1nc(C(=O)Nc2ccc(-c3cccc(-c4nc5c(C)cccc5[nH]4)c3)cc2)cs1 [TCMDC-137131],-2.039
20,NC(=NCc1ccc(O)cc1)Nc1nc(-c2ccc(OCCCn3ccnc3)cc2)cs1 [TCMDC-138936],-10.17
21,CCc1nc(N)nc(N)c1-c1ccc(F)cc1 [TCMDC-137722],5.569
